Out of some 48,000 compounds screened, about 13,000 (27%) showed an effect of 50% or more. The list shows a part of the results.
Each molecule was assayed on Wolbachia pipientis (assay: Anti-Wolbachia Cell-Based Screen). Settings: 5 µM.
Format: functional
Set-up: scale not given: in the data most compounds retested in dose-response had high values

SMILES | Percent Effect
CC(C)OCCN1CCC(Nc2ncccn2)CC1 | 110.1%
Cn1c(Cn2cccn2)nnc1C1CCCN(c2ccncc2)C1 (stereo not drawn) | -11.32%
CN(C)C(=O)C1(C)CN(Cc2cn(C)c3ccccc23)CCO1 (stereo not drawn) | 120.9%
CN(Cc1ccco1)C[C@H]1OC[C@@H]2CCN(Cc3ccsc3)C[C@@H]21.O=C(O)C(F)(F)F.O=C(O)C(F)(F)F | -7.864%
O=C(CN1C(=O)CCC1=O)N1CCOCC1 | -0.7877%
CC1CCN(C(=O)c2cccc(CN3CCOCC3)c2)CC1 | 117.9%
O=C(c1cn(CCN2CCCCC2)nn1)N1CCCO1 | -7.456%
CNC(=O)[C@H]1C[C@@H]2CN(C(=O)c3ccoc3)C[C@@H]2N1S(C)(=O)=O | 83.29%
O=C(O)C1CCN(C[C@H]2CC[C@@H](Cc3ccc4c(c3)OCO4)O2)CC1 | 4.381%
Cc1ccc(CCNC(=O)N2CCC(Cc3cnn(C)c3)C2)cn1 (stereo not drawn) | 129.7%
CCCNC(=O)CN1CCOC(c2ccc(Br)cc2)C1 (stereo not drawn) | -1.206%
Cn1cc(CN2C[C@@H]3CN(C(=O)c4cccn4C)CCO[C@@H]3C2)cn1 | 94.4%
O=C(c1ccnnc1)N1C[C@@H]2CC[C@H](Oc3cccc(F)c3)[C@@H]2C1 | -13.73%
CSc1ccc(CNC(=O)NCC(O)c2cccc(F)c2)cc1 (stereo not drawn) | 106.1%
CCn1c(=O)c2sccc2n(CC(=O)Nc2cccc(Cl)c2)c1=O | 148.7%
CCN(CC)C(=O)CN1CCCC(c2nc(C)c3c(n2)N(C)CCC3)C1 (stereo not drawn) | 160%
CCc1nc(C2CCCN(C(=O)NCCOC)C2)no1 (stereo not drawn) | 110.5%
Cc1ccc(-c2ccc(C(=O)NCCS(N)(=O)=O)c(F)c2)cc1 | 17.06%
c1csc(N2CCN(Cc3nnnn3C3CC3)CC2)n1 | -36.32%
COCCN1CCC(NC(=O)C/C=C/c2ccc(C(C)C)cc2)CC1 | -16.81%
O=S1(=O)CCC(c2nnc(-c3cnc4onc(C5CCCC5)c4c3)o2)C1 (stereo not drawn) | -3.167%
O=C(Nc1cccc2c1CCCC2)c1cccnc1N1CCCNCC1 | 136.8%
CC(NC(=O)NCCCc1n[nH]c(N)c1C#N)c1ccccc1 (stereo not drawn) | 11.96%
CCc1c(C(=O)N2CCN(c3ncccn3)CC2)cnn1C(C)(C)C | 6.599%

SMILES | Percent Effect
Cc1cnc(N2CC(C(=O)N3CCOCC3)C3(CCOCC3)C2)nc1 (stereo not drawn) | -3.796%
CS(=O)(=O)CCN1CCC2(CCCN(C3CCOCC3)C2=O)C1 (stereo not drawn) | -2.931%
CCN1CCN(Cc2coc(-c3cccc(F)c3)n2)CC1 | 3.559%
Cn1c(CN2CCOCC2)nnc1C1CCCN(C(=O)CCC2CC2)C1 (stereo not drawn) | 24.17%
CCn1cnnc1Cc1nc2c([nH]1)CC(c1ccc(Cl)cc1)CNC2=O (stereo not drawn) | 5.995%
c1cnc(N2CCC(NCc3cnc(C4CCC4)s3)CC2)nc1 | 3.36%
CCC(C)N(Cc1ccncc1)C(=O)CCSC (stereo not drawn) | -18.32%
COCC(=O)N1C[C@H]2CCCC(OCc3cccnc3)[C@H]2C1.O=C(O)C(F)(F)F (stereo partly drawn) | -11.84%
O=C(c1cn(CCN2CCCCC2)nn1)N1CCCCO1 | -10.33%
Cc1ccc(C(C)NC(=O)N2CCN(C(=O)CC(F)(F)F)CC2)o1 (stereo not drawn) | -14.24%
Cn1cc(CN2CC[C@H]3O[C@H](C(=O)NC4CC4)CC[C@H]32)c2ccccc21.O=C(O)C(F)(F)F | -3.833%
Cc1cccc(C(C(=O)NCCCc2ccncc2)N(C)C)c1 (stereo not drawn) | -9.46%
CCCc1nnc(NCCc2noc(C3CCC3)n2)o1 | 108%
Cc1nc(-c2ccc(Cl)s2)sc1C(=O)NCCS(N)(=O)=O | -0.7868%
COCCNc1ccccc1CNC(=O)NCc1cnc(C)s1 | -0.4507%
CNC(=O)CCCNCc1c(C)nn(C)c1N(C)C | -1.91%
COc1cccc(C2CCCN2C(=O)c2cc3c([nH]c2=O)CCC3)c1 (stereo not drawn) | 13.18%
O=C(CCC1CCCO1)NCc1ccnc(-n2cccn2)c1 (stereo not drawn) | -9.533%
CS(=O)(=O)N1CCC2(COCc3cnc(-c4ccccc4)nc32)C1 (stereo not drawn) | 3.211%
O=C(C1CCC1)N1CCN(Cc2ccc(F)cc2)[C@H]2CS(=O)(=O)C[C@H]21 | 11.26%
Cc1nn(C)c(C)c1-c1ccnc(N(C)Cc2nc(C(C)C)no2)n1 | -10.91%
O=C(O)C(F)(F)F.O=C(O)C(F)(F)F.O=c1ccc2c(n1Cc1cccnc1)CCN(CC1CCOC1)CC2 (stereo not drawn) | -12.29%
CSc1ccc2cc(CN(C)CCO)c(=O)[nH]c2c1 | -7.247%
O=c1ccc2c([nH]1)CCC(NCc1ccncc1)C2 (stereo not drawn) | 106.2%

SMILES | Percent Effect
Cc1nnc2ccc(C(=O)N3CCSC(C)(C)C3)cn12 | -5.569%
CC(c1nnc(-c2ccccc2)o1)N1CCC(Nc2ccccc2)CC1 (stereo not drawn) | 109.3%
COc1cc(C)nc(N2CCN(Cc3nccn3C)CC2)n1 | 16.21%
CCOCC(=O)N1CCC[C@]2(C[C@@H](OCc3ccncc3)CO2)C1 | 2.897%
CN1CCC(N(C)CCC(=O)N2CCC(Cc3ccc(F)cc3)CC2)C1 (stereo not drawn) | -0.3221%
CCC1c2ccccc2CCN1C(=O)c1ccnc(C(=O)OC)c1 (stereo not drawn) | -12.45%
N#Cc1ccc(F)c(CN2CCc3sccc3C2)c1 | 10.21%
O=C1OCCN1CCOc1nc(-c2ccccc2Cl)no1 | -11.04%
CN(Cc1ccccn1)C(=O)[C@]12COC[C@H]1CN(Cc1cnn(C)c1)C2 | -17.57%
CCN(Cc1ncc(C(C)(C)C)o1)Cc1ccccc1C | -27.71%
O=C(NCCSCc1ccc(Br)s1)C1CCCN(C(=O)c2cccs2)C1 (stereo not drawn) | -11.8%
CSCC(=O)N1CCOC(c2nc(C(C)C)n[nH]2)C1 (stereo not drawn) | 117.1%
N#Cc1ccc(SCCC(=O)Nc2ccc(CC(N)=O)cc2)cc1 | -23.76%
CCS(=O)(=O)NCCN1CCc2ccc(F)cc2C1C (stereo not drawn) | -17.56%
COCC(=O)N1CCC2(CCC(C(=O)N3CCCC3)O2)CC1 (stereo not drawn) | -11.51%
Cc1ccc(CN2CC3(CCN(C(=O)c4cscn4)C3)C2)s1.O=C(O)C(F)(F)F | -3.969%
CCN(CC)Cc1cn2c(n1)CN(C(=O)Cc1ccsc1)CC2.O=C(O)C(F)(F)F | 83.51%
CC(=O)N(C)c1nc(CN2CCOC(Cn3cccn3)C2)cs1 (stereo not drawn) | -26.66%
CC(C)c1noc(CS(=O)(=O)CC(=O)NCc2cccs2)n1 | -1.009%
CCCS(=O)(=O)c1ccc(N2CCN(Cc3ccccc3)CC2)nn1 | 5.683%
CN(C)c1ncccc1CNCc1cccc(O)c1 | 107.5%
COC[C@@H]1CC[C@H]2[C@H](CCN2S(=O)(=O)c2ccc(OC)cc2)O1 | -8.82%
O=C(O)C(F)(F)F.O=C(O)C(F)(F)F.c1cnc(NCc2ncn3c2CN(Cc2cccnc2)CCC3)nc1 | 4.407%
CCC(CC)C(CNC(=O)Nc1cnn(CCOC)c1)N(C)C (stereo not drawn) | -1.824%

SMILES | Percent Effect
Cc1ccc(NCc2cn3c(n2)CN(Cc2ccc(C)o2)CC3)nn1.O=C(O)C(F)(F)F.O=C(O)C(F)(F)F | -14.5%
Cc1c[nH]c(C2CCCN(Cc3ccccc3C(=O)O)C2)n1.O=CO (stereo not drawn) | 102.4%
O=C(CCc1nccs1)N1CCN(c2ccccn2)CC1 | 104.9%
COc1ccccc1Oc1ncccc1CNC(=O)[C@@H](N)CCO | -18.01%
CN(C)C(=O)NCc1cc(=O)n2c(n1)CN(Cc1ccoc1)CCC2.O=C(O)C(F)(F)F | 87.23%
O=C(c1cnc(-c2ccco2)s1)N1CCCCC1Cn1cccn1 (stereo not drawn) | 80.46%
Cc1oc(-c2cccs2)nc1C(=O)N(C)C1(C#N)CCC1 | 6.807%
Cn1ccnc1CN1CCOC(C)(C(=O)N2CCOCC2)C1 (stereo not drawn) | 108.3%
CO[C@@H]1CC[C@H]2[C@H]1OCCN2C(=O)c1ccco1 | -5.889%
Cc1ccc(OC2CCN(C(=O)C(C)Cn3cccn3)CC2)cc1 (stereo not drawn) | -8.941%
Cc1nc2c(c(=O)n1C)CCN(C(=O)Cn1cccc1)CC2 | 14.88%
CN1CCCN(C(=O)c2cccc(S(=O)(=O)NCC3(C)COC3)c2)CC1 | -12.18%
CC(NCC(=O)N1CCc2sccc2C1)c1ccccc1F (stereo not drawn) | 93.75%
Cc1noc([C@@]23CCO[C@@H]2CCN(C(=O)c2sccc2C)C3)n1 | -13.91%
O=C(N[C@@H]1CN(Cc2ccc3[nH]ccc3c2)C[C@H]1O)c1cscn1 | 101.2%
NC(=O)CCC1CCCN(c2ccc3ccc(F)cc3n2)C1 (stereo not drawn) | 91.08%
CCN(CC)C(=O)[C@@H]1C[C@H](n2cc(-c3cccc(OC)c3)nn2)CN1 | -3.277%
COCc1ncn2c1CN(C(=O)Nc1ccccc1)CC2 | 105.1%
O=C(CN1CCCC(c2ccn[nH]2)C1)Nc1nc2c(s1)CCC2 (stereo not drawn) | -12.59%
COc1ccc(C)cc1CN(C)Cc1nc2c(cnn2C)c(=O)[nH]1 | -1.165%
CSc1[nH]c(=O)c(C(=O)N2CCCC2c2cccs2)cc1C#N (stereo not drawn) | 109.4%
